In PubChem BioAssay (EPA / NIEHS):
Results filed as inconclusive are left out. The source made the active and inactive calls. How the source made its calls: active means hit-call score of the fitted dose curve at least 0.9, where 1 is the maximum; inconclusive means response in the unintended direction; inactive means score below 0.9.

What was measured:
[1] = molecular target: Estrogen receptor (Homo sapiens) + Estrogen receptor beta (Homo sapiens) (UniProt P03372+Q92731); test: OT_ER_ERaERb_1440: Odyssey Thera (OT) 24-hour HEK293T Protein-Complementation Assay for Estrogen Receptor-alpha/-beta Homodimer (AID 2283356);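 further: heteromer of ER alpha and ER beta binding domains; hits raise reporter fluorescence and both agonists and antagonists give an increase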
Sequence of Estrogen receptor (Homo sapiens) + Estrogen receptor beta (Homo sapiens) (P03372 whole entry, looked up, the tested form may be a part): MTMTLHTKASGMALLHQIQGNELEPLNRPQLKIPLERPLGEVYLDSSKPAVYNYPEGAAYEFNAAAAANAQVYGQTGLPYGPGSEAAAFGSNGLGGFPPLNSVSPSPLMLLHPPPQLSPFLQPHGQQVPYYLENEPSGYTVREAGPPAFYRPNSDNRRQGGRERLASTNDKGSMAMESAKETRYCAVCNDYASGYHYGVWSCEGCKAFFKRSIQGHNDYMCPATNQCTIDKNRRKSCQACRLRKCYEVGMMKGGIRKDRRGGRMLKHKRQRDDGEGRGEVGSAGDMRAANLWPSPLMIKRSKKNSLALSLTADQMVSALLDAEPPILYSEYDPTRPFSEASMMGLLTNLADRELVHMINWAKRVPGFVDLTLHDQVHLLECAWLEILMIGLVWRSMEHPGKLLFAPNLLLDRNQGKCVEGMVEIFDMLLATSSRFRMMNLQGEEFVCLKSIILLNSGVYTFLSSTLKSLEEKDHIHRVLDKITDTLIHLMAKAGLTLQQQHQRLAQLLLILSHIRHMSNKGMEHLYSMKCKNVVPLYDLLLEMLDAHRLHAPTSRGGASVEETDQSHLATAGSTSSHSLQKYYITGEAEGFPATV
Sequence of Estrogen receptor (Homo sapiens) + Estrogen receptor beta (Homo sapiens) (Q92731 whole entry, looked up, the tested form may be a part): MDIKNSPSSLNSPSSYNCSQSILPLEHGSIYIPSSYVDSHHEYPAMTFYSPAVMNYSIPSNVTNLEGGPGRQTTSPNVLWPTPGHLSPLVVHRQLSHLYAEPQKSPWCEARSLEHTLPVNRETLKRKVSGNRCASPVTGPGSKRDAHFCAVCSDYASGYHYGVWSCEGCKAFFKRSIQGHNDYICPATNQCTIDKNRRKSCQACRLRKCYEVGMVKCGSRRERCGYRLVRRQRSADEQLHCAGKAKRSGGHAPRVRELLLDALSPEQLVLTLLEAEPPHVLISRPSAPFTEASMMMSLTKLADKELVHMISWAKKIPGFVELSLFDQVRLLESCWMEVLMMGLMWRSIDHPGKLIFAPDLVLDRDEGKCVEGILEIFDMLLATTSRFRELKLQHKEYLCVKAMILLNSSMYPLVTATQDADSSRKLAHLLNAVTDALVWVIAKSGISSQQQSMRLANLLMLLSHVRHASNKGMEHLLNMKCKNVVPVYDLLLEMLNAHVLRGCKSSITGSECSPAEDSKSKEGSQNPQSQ
In short: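 Heterodimerisation of ERα (aa 310-547) and ERβ (aa 263-489) ligand binding domains was tracked as fluorescence gain in stably transfected HEK293T cells following 24 h dosing, normalised to DMSO controls.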

[2] = molecular target: Estrogen receptor beta (Homo sapiens) (UniProt Q92731); test: OT_ER_ERbERb_0480: Odyssey Thera (OT) 8-hour HEK293T Protein-Complementation Assay for Estrogen Receptor-beta/-beta Homodimer (AID 2283357);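 further: active means signal gain over DMSO baseline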
Sequence of Estrogen receptor beta (Homo sapiens) (Q92731 whole entry, looked up, the tested form may be a part): as above
In short: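 Fluorescence gain from complemented reporter fragments on ER-beta LBD homodimer in HEK293T was quantified against DMSO controls after 8 h treatment, fixation in 4% formaldehyde and Draq5 staining.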

[3] = molecular target: human Peroxisome Proliferator-activated Receptor alpha (PPARa), PPARA (gene 5465) (UniProt Q07869); test: NVS_NR_hPPARa: NovaScreen (NVS) Nuclear Receptor Binding Assay for human Peroxisome Proliferator-activated Receptor alpha (PPARa) (AID 2283359);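 further: activity means loss of TR-FRET signal versus DMSO baseline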
In short: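 One-hour incubation, cell-free extracted protein, TR-FRET binding readout; signal loss vs DMSO scored. Screen: 25 uM duplicates, confirmatory dose series for actives.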

[4] = molecular target: Glucocorticoid receptor (Homo sapiens) (UniProt P04150); test: NVS_NR_hGR: NovaScreen (NVS) Nuclear Receptor Binding Assay for human Glucocorticoid Receptor (GR) (AID 2283363);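 further: activity is loss of specific radioligand binding signal relative to DMSO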
Sequence of Glucocorticoid receptor (Homo sapiens) (P04150 whole entry, looked up): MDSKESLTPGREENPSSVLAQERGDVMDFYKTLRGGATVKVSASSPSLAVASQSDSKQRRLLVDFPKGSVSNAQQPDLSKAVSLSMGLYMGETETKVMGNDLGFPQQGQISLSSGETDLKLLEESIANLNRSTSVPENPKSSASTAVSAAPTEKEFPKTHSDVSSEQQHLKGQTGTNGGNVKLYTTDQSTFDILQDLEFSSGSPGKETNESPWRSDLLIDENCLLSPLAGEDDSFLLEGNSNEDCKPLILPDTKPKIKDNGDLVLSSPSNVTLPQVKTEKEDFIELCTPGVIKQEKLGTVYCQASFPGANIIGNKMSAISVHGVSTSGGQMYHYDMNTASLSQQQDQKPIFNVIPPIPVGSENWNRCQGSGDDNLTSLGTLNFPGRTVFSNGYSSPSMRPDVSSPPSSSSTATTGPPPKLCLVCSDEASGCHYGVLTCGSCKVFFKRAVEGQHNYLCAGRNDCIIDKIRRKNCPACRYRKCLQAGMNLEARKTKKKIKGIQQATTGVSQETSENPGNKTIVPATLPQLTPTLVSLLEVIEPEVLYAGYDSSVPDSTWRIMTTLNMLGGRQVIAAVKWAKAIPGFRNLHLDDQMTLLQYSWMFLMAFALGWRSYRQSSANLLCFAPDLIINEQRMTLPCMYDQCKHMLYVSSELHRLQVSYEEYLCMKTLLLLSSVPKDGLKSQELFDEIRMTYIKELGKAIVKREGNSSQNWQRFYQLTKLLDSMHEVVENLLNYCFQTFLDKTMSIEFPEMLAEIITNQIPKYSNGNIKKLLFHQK
In short: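 Single-readout cell-free binding: radioligand plus extracted receptor, 16-hour dosing, filter radiodetection; 25 uM duplicate primary, concentration series secondary.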

[5] = molecular target: human Adenosine Transporter (Adot), SLC29A1 (gene 2030) (UniProt Q99808); test: NVS_TR_hAdoT: NovaScreen (NVS) Transporter Assay for human Adenosine Transporter (Adot) (AID 2283368)
Sequence of human Adenosine Transporter (Adot), SLC29A1 (gene 2030) (Q99808 whole entry, looked up): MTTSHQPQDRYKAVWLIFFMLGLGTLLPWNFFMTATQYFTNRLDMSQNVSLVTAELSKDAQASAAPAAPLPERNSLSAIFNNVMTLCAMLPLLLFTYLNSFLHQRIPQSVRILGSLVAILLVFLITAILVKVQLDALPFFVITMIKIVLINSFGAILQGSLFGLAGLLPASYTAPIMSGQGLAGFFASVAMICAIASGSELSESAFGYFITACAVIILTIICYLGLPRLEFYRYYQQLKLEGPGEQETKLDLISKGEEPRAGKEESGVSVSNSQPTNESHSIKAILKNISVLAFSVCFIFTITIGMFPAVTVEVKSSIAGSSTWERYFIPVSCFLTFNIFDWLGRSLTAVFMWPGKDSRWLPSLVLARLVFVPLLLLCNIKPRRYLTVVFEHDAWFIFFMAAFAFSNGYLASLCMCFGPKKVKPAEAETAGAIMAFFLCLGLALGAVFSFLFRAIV
In short: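 Binding displacement on U937 extracted protein, read 1 h post-dose by filtration and scintillation counting. Primary duplicate test at 25 uM, then singleton concentration series with 50 uM top; DMSO baseline.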

[6] = molecular target: Peroxisome proliferator-activated receptor gamma (Homo sapiens) (UniProt P37231); test: NVS_NR_hPPARg: NovaScreen (NVS) Nuclear Receptor Binding Assay for human Peroxisome Proliferator-activated Receptor gamma (PPARg) (AID 2283370)
Sequence of Peroxisome proliferator-activated receptor gamma (Homo sapiens) (P37231 whole entry, looked up): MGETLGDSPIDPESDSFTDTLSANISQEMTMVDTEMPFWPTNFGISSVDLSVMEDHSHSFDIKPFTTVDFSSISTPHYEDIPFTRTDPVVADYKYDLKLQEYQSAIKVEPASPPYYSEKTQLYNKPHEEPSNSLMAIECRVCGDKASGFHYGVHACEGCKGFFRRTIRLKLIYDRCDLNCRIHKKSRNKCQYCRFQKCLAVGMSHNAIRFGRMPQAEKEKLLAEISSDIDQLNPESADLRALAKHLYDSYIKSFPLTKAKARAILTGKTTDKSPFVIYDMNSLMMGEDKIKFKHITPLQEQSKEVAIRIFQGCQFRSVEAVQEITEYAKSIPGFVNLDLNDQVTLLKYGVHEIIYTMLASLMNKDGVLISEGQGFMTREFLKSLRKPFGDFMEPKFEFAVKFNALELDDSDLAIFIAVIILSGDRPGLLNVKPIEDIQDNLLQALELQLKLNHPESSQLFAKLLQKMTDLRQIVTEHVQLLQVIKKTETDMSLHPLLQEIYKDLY
In short: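 Fluorescence polarization measures competitive binding to extracted PPARg in a cell-free format. Reading is taken at 2 h; activity is signal loss relative to DMSO. Screening at 25 uM in duplicate preceded confirmatory dose series.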

[7] = molecular target: human Dopamine Transporter (DAT), SLC6A3 (gene 6531) (UniProt Q01959); test: NVS_TR_hDAT: NovaScreen (NVS) Transporter Assay for human Dopamine Transporter (DAT) (AID 2283374);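 further: activity means loss of bound radioligand signal relative to DMSO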
Sequence of human Dopamine Transporter (DAT), SLC6A3 (gene 6531) (Q01959 whole entry, looked up): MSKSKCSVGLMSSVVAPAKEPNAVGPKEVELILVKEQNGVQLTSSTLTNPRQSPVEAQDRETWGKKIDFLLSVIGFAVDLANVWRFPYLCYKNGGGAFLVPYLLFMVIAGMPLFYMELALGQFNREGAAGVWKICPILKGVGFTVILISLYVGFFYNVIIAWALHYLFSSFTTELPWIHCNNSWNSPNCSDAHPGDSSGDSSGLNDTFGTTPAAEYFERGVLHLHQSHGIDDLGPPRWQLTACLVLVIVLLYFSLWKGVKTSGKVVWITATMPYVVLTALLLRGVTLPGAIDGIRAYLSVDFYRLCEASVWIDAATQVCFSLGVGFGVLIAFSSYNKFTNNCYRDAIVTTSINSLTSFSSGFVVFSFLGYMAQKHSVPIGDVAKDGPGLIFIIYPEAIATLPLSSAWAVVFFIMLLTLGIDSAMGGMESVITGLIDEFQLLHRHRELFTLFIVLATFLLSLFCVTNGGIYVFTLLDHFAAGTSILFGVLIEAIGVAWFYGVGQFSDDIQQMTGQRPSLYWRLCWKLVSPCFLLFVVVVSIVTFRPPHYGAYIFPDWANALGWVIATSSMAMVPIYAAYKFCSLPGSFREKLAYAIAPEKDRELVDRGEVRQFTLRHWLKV
In short: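 Extracted human SLC6A3 protein incubated 1 h with radioligand and test chemical; bound fraction separated on filters and counted. Single 25 uM duplicate screen preceded concentration-response follow-up; positive and negative controls on every plate.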

[8] = molecular target: guinea pig Sigma Receptor, Non-selective Binding, SIGMAR1 (gene 100135589) (UniProt Q60492); test: NVS_OR_gSIGMA_NonSelective: NovaScreen (NVS) Nuclear Receptor Binding Assay for guinea pig Sigma Receptor, Non-selective Binding (AID 2283367)
Sequence of guinea pig Sigma Receptor, Non-selective Binding, SIGMAR1 (gene 100135589) (Q60492 whole entry, looked up): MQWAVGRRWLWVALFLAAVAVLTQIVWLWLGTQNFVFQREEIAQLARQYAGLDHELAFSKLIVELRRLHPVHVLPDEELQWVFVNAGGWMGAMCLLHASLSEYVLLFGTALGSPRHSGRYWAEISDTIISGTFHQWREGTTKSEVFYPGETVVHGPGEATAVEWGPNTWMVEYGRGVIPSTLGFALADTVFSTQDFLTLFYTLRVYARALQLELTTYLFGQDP
In short: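 Test chemicals were screened in duplicate at 25 uM, then in concentration series if active, against radioligand binding to guinea pig brain membranes; filtration and scintillation counting at 1 h measured remaining bound ligand.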

[9] = tested on: guinea pig Dopamine Transporter (DAT), gene 100714898; test: NVS_TR_gDAT: NovaScreen (NVS) Transporter Assay for guinea pig Dopamine Transporter (DAT) (AID 2283369);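 further: active compounds lower bound radioligand signal relative to DMSO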
In short: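 Test chemicals were incubated 2 h with guinea pig striatal membranes and a radioligand; bound label was separated by filtration and counted. Screening ran at 25 uM, followed by concentration-response testing to a 50 uM maximum.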

[10] = molecular target: rat Serotonin Transporter (SERT), Slc6a4 (gene 25553) (UniProt P31652); test: NVS_TR_rSERT: NovaScreen (NVS) Transporter Assay for rat Serotonin Transporter (SERT) (AID 2283375)
In short: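 Steps: rat forebrain membranes dosed with chemical (25 uM duplicate primary; concentration series for actives); 1 h incubation; labelled ligand bound, filtered, counted by scintillation. Activity scored as signal loss vs DMSO.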

PGR (gene 5241) = PGR (gene 5241) (UniProt P06401); test: NVS_NR_hPR: NovaScreen (NVS) Nuclear Receptor Binding Assay for human Progestron Receptor (PR) (AID 2283360);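 further: active means loss of bound radioligand signal versus DMSO baseline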
Sequence of PGR (gene 5241) (P06401 whole entry, looked up): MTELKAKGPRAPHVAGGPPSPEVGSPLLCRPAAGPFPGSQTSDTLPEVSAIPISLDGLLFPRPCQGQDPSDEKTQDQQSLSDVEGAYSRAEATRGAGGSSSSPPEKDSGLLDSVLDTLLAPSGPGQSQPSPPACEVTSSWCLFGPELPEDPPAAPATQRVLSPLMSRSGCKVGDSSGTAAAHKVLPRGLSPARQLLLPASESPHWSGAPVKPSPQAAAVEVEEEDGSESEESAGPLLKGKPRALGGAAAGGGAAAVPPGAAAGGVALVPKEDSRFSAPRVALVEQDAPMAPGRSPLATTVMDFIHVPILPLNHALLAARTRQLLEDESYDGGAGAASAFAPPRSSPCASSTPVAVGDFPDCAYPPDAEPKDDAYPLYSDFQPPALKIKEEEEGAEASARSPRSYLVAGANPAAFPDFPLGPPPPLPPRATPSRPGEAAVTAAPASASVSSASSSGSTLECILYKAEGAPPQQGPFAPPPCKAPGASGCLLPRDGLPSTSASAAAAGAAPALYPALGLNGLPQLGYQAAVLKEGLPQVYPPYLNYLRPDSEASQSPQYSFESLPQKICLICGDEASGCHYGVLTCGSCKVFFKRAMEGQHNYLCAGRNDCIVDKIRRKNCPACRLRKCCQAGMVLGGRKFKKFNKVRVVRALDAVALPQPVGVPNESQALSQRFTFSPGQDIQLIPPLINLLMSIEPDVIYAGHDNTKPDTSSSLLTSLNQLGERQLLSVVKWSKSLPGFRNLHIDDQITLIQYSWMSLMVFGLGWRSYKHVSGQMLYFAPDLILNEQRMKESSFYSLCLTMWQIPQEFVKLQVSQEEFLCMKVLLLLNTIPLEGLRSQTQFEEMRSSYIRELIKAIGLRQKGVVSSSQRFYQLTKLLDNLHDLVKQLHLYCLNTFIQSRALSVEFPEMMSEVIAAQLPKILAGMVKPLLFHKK
In short: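 T47D lysate; tritiated or iodinated radioligand; scintillation count at 18 h. DMSO = negative control/baseline. Primary: 25 uM, duplicate. Secondary: concentration series for actives.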

[11] = tested on: rat Norepinephrine Transporter (NET), gene 83511; test: NVS_TR_rNET: NovaScreen (NVS) Transporter Assay for rat Norepinephrine Transporter (NET) (AID 2283373)
In short: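 Competitive radioligand displacement at the rat NET using forebrain membrane preparations, 1 h incubation, filter-based scintillation readout. Primary testing in duplicate at a single 25 uM concentration; confirmed actives retested across concentrations.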

[12] = molecular target: Retinoic acid receptor alpha (Homo sapiens) (UniProt P10276); test: NVS_NR_hRARa_Agonist: NovaScreen (NVS) Nuclear Receptor Binding Assay for human Retinoic Acid Alpha Receptor Agonism (RAR) (AID 2283361)
In short: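 Compounds screened at 25 uM, duplicate, then in concentration series if active. Detection: TR-FRET gain of signal versus DMSO after 2 h with cell-free extracted RARα.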

[13] = molecular target: human Serotonin Transporter (SERT), SLC6A4 (gene 6532) (UniProt P31645); test: NVS_TR_hSERT: NovaScreen (NVS) Transporter Assay for human Serotonin Transporter (SERT) (AID 2283372)
In short: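 Human platelet membrane preparation; displacement of radioligand from serotonin transporter measured after 1 h by filtration and scintillation counting. Single 25 uM duplicate screen, then concentration series for actives, with DMSO as negative baseline.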

CCCCCCCCOC(=O)c1cc(O)c(O)c(O)c1 was tested, and the AC50 [1] was 13 µM (active), the AC50 [2] was 12.4 µM (active) and the AC50 [3] was 19 µM (active). For the same molecule, the AC50 [4] was 1.14 µM (active), the AC50 [5] was 22.2 µM (active) and the AC50 [6] was 25 µM (active). For the same molecule, the AC50 [7] was 19.9 µM (active).

With COc1cccc([C@H](O)C2CCN(CCc3ccc(F)cc3)CC2)c1OC the outcome [1] was “inactive”, the outcome [2] was “inactive” and the AC50 [8] was 0.29 µM (active). For the same molecule, the AC50 [9] was 19.9 µM (active) and the AC50 [10] was 8.09 µM (active).

CC(C)(c1cc(Br)c(O)c(Br)c1)c1cc(Br)c(O)c(Br)c1 was tested, and the outcome [2] was “inactive”, the AC50 [3] was 8.19 µM (active) and the AC50 (PGR (gene 5241)) was 23.9 µM (active). For the same molecule, the AC50 [4] was 4.97 µM (active).

In the case of CCCCCCCCOc1ccc(C(=O)c2ccccc2)c(O)c1, the outcome [3] is reported as “inactive”.

For O=C=NCCCCCCN=C=O, the outcome [1] was “inactive” and the AC50 [7] was 16.3 µM (active).

With Cc1ccc2oc(CN(Cc3ccccc3)C(=O)Nc3c(F)cc(F)cc3F)c(-c3ccc(Cl)cc3)c2c1 the outcome [1] was “inactive”, the outcome [2] was “inactive” and the AC50 [5] was 1.1 µM (active). The outcome [9] was “inactive”.

For CC1(C)NC(=O)N(c2ccc([N+](=O)[O-])c(C(F)(F)F)c2)C1=O, the outcome [2] was “inactive”, the AC50 (PGR (gene 5241)) was 15.7 µM (active) and the outcome [6] was “inactive”.

In the case of O=c1[nH]sc2ccccc12, the outcome [1] is reported as “inactive”, the outcome [2] is reported as “inactive” and the AC50 [5] is reported as 17.2 µM (active). For the same molecule, the AC50 [9] was 40.5 µM (active) and the AC50 [7] was 21.4 µM (active).

In the case of CC[C@H](NC(=O)c1cc(F)ccc1NS(=O)(=O)c1cccc2cccnc12)c1ccccc1, the outcome [1] is reported as “inactive”, the outcome [2] is reported as “inactive” and the outcome [6] is reported as “inactive”.

For CCCCCCCCN(C)CCCCCCCC, the outcome (PGR (gene 5241)) was “inactive” and the AC50 [8] was 0.212 µM (active).

CC(C)(C)c1cc(/C=C2\SC(N)=NC2=O)cc(C(C)(C)C)c1O was tested, and the outcome (PGR (gene 5241)) was “inactive”.

O=C1O[C@H]([C@@H](O)CO)C(O)=C1O was tested, and the outcome [2] was “inactive” and the outcome [6] was “inactive”.

In the case of CC1=CC(=O)/C(=C(/C)O)C(=O)O1, the outcome [1] is reported as “inactive”, the outcome [2] is reported as “inactive” and the outcome (PGR (gene 5241)) is reported as “inactive”. For the same molecule, the outcome [6] was “inactive”.

With Cc1oc2c(NC(=O)c3c(Cl)cccc3Cl)cccc2c1C(C)(C)O the AC50 [5] was 25 µM (active) and the outcome [6] was “inactive”.

For Cc1ncc(CO)c(CO)c1O, the AC50 (PGR (gene 5241)) was 16.9 µM (active).

In the case of Clc1cc(Cl)c2c(c1)N=C1CCCCCN1C2, the outcome [3] is reported as “inactive”, the outcome (PGR (gene 5241)) is reported as “inactive” and the AC50 [8] is reported as 0.542 µM (active). For the same molecule, the AC50 [11] was 4.16 µM (active) and the AC50 [7] was 4.92 µM (active).

With CCN(CC)C(=O)c1cc(S(=O)(=O)Cc2ccccc2)c(N2CCC(c3ccccc3)CC2)cc1N(CC)CCN(C)C the outcome [2] was “inactive”, the outcome [12] was “inactive” and the AC50 [4] was 14.2 µM (active). The AC50 [8] was 6.21 µM (active), the AC50 [9] was 6.53 µM (active) and the AC50 [7] was 5.63 µM (active).

CC(C)(C)c1csc(-c2cc3cc(OCc4ccccc4CC(=O)O)ccc3o2)n1 was tested, and the outcome [1] was “inactive”, the outcome [2] was “inactive” and the AC50 [6] was 0.00229 µM (active).

In the case of O=C1c2ccccc2C(=O)N1CCc1noc(-c2ccc(CN3CCCCCC3)s2)n1, the AC50 [8] is reported as 6.76 µM (active), the AC50 [5] is reported as 21.1 µM (active) and the AC50 [9] is reported as 13.9 µM (active). For the same molecule, the outcome [13] was “inactive”, the AC50 [11] was 7.26 µM (active) and the AC50 [10] was 9.05 µM (active).
